For some assays here: Results with a measured potency or affinity are listed apart. Active and inactive are the calls of the source. Unless noted, no rule for the calls is given here.
Assays:
[1] = antimalarial activity against Dd2 strain (AID 2302;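 active = growth inhibition above 50% at the single 2 µM test dose, taken to imply half-maximal potency below 2 µM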;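 also: 0% = DMSO untreated growth and 100% = chloroquine plus artemisinin killed control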); settings: P. falciparum Dd2 in RBCs, LDH growth readout, 72 h; at 2 µM; hits give high values
[2] = HepG2 cytotoxicity, primary screen, cytotoxicity control for P. falciparum antimalarial project, cell-based, ATP luminescence (AID 2303;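 active = inhibition above 50%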;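 also: 0% = DMSO wells and 100% = digitonin-killed cells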); settings: HepG2 viability, 24-48 h, at 10 µM, hits give high values
[3] = biological target: L-lactate dehydrogenase (Plasmodium falciparum (isolate CDC / Honduras)) (UniProt Q27743); assay: PfLDH activity inhibition – cell lysate, 3D7 strain, counter-screen for P. falciparum growth inhibition project (AID 2304);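 also: 0% = vehicle and 100% = reference inhibitor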; settings: P. falciparum 3D7 crude extract, LDH APAD/NBT absorbance; at 2 µM; hits give high values
[4] = inhibition of 3D7 malaria parasite growth – strain 3D7 (AID 2306);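 also: 0% = DMSO wells and 100% = chloroquine plus artemisinin control wells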; settings: P. falciparum 3D7 erythrocytic growth, LDH absorbance, 72 h; at 2 µM; hits give high values
[5] = biological target: Calcium-dependent protein kinase 1 (Plasmodium falciparum (isolate 3D7)) (UniProt P62344); assay: PfCDPK1 kinase inhibitors, biochemical, TCAMS library (AID 1159585; cut-off not given, nearly all actives have IC50 up to about 0.98 µM;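 also: inhibitors leave more ATP so luminescence rises with inhibition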); settings: recombinant PfCDPK1, Kinase-Glo ATP depletion luminescence
[6] = biological target: Plasmodium falciparum protein kinase 6 (PK6, PF3D7_1337100) (UniProt Q8IDW1); assay: PfPK6 kinase inhibitors, biochemical, TCAMS library (AID 1159586); settings: recombinant PfPK6, Kinase-Glo ATP depletion luminescence
[7] = biological target: Protein kinase 7 (PK7), Plasmodium falciparum 3D7 (PF3D7_0213400) (UniProt Q7YTF7); assay: inhibition of Plasmodium PK7 catalytic activity – biochemical, TCAMS antimalarial set, Kinase-Glo luminescence (AID 1159587); settings: recombinant PfPK7, Kinase-Glo ATP depletion luminescence
[8] = biological target: Calcium-dependent protein kinase 4 (Plasmodium falciparum (isolate 3D7)) (UniProt Q8IBS5); assay: PfCDPK4 kinase inhibitors, biochemical, TCAMS library (AID 1159588; cut-off not given, nearly all actives have IC50 up to about 0.91 µM); settings: recombinant PfCDPK4, Kinase-Glo ATP depletion luminescence
Chain of Calcium-dependent protein kinase 4 (Plasmodium falciparum (isolate 3D7)) (Q8IBS5 whole entry, looked up): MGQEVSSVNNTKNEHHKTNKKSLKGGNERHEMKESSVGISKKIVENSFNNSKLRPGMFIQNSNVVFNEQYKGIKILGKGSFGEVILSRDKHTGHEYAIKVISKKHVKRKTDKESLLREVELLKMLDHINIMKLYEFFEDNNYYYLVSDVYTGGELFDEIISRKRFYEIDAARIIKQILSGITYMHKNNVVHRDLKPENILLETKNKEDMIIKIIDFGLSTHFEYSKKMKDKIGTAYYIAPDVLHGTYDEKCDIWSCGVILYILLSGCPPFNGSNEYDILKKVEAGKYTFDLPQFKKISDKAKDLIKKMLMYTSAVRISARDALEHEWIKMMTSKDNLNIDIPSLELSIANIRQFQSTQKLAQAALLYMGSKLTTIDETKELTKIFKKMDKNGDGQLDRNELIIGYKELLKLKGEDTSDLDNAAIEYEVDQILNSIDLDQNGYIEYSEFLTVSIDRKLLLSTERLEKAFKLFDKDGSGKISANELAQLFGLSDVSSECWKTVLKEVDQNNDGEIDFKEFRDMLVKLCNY

Chain of Calcium-dependent protein kinase 1 (Plasmodium falciparum (isolate 3D7)) (P62344 whole entry, looked up): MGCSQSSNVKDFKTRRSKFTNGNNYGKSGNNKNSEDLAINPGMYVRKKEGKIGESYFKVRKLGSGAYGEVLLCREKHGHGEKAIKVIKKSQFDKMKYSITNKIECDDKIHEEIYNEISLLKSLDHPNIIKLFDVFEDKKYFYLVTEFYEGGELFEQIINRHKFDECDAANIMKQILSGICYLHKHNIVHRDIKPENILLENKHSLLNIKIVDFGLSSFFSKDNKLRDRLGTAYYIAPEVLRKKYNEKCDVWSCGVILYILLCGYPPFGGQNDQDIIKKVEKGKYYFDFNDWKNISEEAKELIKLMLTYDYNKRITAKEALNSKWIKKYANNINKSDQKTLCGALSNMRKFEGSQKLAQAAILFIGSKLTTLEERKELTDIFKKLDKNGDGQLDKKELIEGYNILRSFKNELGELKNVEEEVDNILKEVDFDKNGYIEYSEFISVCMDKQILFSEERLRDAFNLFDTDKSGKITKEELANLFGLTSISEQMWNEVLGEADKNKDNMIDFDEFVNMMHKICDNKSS
Chain of L-lactate dehydrogenase (Plasmodium falciparum (isolate CDC / Honduras)) (Q27743 whole entry, looked up): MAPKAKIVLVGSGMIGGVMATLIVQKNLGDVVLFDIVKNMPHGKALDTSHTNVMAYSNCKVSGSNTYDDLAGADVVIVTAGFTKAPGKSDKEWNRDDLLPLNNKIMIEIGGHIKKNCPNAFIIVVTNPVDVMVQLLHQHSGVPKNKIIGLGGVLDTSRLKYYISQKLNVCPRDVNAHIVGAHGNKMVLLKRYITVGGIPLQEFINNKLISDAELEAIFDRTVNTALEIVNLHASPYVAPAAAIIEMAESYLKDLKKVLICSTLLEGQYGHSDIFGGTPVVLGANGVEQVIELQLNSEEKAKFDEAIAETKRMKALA
Chain of Plasmodium falciparum protein kinase 6 (PK6, PF3D7_1337100) (Q8IDW1 1-305): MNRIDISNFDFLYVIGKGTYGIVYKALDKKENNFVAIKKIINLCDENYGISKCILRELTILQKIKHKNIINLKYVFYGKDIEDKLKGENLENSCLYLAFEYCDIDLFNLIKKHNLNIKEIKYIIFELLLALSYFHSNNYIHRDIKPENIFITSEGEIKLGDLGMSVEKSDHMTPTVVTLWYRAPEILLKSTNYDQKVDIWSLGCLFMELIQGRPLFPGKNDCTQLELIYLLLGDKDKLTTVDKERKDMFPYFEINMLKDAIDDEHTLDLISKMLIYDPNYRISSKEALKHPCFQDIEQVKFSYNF
Chain of Protein kinase 7 (PK7), Plasmodium falciparum 3D7 (PF3D7_0213400) (Q7YTF7 1-343): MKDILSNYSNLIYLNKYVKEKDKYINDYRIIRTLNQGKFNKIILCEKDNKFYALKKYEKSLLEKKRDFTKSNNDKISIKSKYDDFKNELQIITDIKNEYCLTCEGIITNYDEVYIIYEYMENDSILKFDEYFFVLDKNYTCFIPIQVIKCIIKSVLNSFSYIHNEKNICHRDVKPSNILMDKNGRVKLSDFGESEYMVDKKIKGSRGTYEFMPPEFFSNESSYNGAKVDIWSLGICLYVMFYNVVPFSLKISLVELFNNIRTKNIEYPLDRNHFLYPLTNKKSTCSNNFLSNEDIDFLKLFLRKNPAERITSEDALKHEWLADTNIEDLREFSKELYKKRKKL

NC1=NC(c2ccccc2)N(c2ccccc2)C(N)=N1 (stereo unspecified)
active: growth inhibition [1] 85% | growth inhibition [4] 96%
inactive: inhibition [2] 0% | inhibition [3] 2% | outcome [5] | outcome [6] | outcome [7] | outcome [8]

Cc1ccc(CNC(=O)[C@H](CCCN)Nc2cc(C)nc(NCC3CCCCC3)n2)cc1
inactive: growth inhibition [1] -2% | inhibition [2] 1% | inhibition [3] 0% | outcome [5] | outcome [6] | outcome [7] | outcome [8]
active: growth inhibition [4] 90%

COc1cc(-c2nc(-c3ccccc3)c(-c3ccc([N+](=O)[O-])cc3)[nH]2)cc(OC)c1O
inactive: inhibition [2] 7% | inhibition [3] -3% | outcome [5] | outcome [6] | outcome [7] | outcome [8]
active: growth inhibition [1] 56% | growth inhibition [4] 98%

Cc1cc(NCCC(=O)NCCOc2ccccc2)nc(NCc2ccccc2C)n1
inactive: growth inhibition [1] 29% | inhibition [2] 17% | inhibition [3] 0% | outcome [5] | outcome [6] | outcome [7] | outcome [8]
active: growth inhibition [4] 92%

Cc1ccc(Nc2nccc(NCC(O)c3cccc(C)c3)n2)cc1 (stereo unspecified)
active: growth inhibition [4] 90%
inactive: growth inhibition [1] 23% | inhibition [2] 22% | inhibition [3] 0% | outcome [5] | outcome [6] | outcome [7] | outcome [8]

COc1ccc(-c2ccc(NC(=O)c3cccc(F)c3)cc2)cc1CNC(C)C
inactive: growth inhibition [1] 14% | inhibition [2] 17% | inhibition [3] -2% | outcome [5] | outcome [6] | outcome [7] | outcome [8]
active: growth inhibition [4] 97%

CC(=O)Nc1ccc(NC(=O)c2cc(-c3cc(Cl)ccc3O)n[nH]2)cc1
inactive: inhibition [2] 1% | inhibition [3] -2% | outcome [5] | outcome [6] | outcome [7] | outcome [8]
active: growth inhibition [1] 100% | growth inhibition [4] 100%

Oc1ccc2nc(Nc3ccccc3)nc(NCCc3ccccc3)c2c1
active: growth inhibition [1] 100% | growth inhibition [4] 100%
inactive: inhibition [2] 20% | inhibition [3] -6% | outcome [5] | outcome [6] | outcome [7] | outcome [8]

CCCC(C(=O)OCCNC)(c1ccccc1)c1ccccc1
inactive: inhibition [2] 7% | inhibition [3] 7% | outcome [5] | outcome [6] | outcome [7] | outcome [8]
active: growth inhibition [1] 96% | growth inhibition [4] 98%

CC(=O)NC(c1cccs1)c1cc(Cl)c2cccnc2c1O (stereo unspecified)
inactive: inhibition [3] -2% | outcome [5] | outcome [6] | outcome [7] | outcome [8]
active: growth inhibition [1] 93% | inhibition [2] 65% | growth inhibition [4] 94%

COCc1nc(-c2ccccc2)nc(N2CCN(C(=O)NC(C)C)CC2)c1Cc1ccccc1F
active: growth inhibition [1] 94% | growth inhibition [4] 96%
inactive: inhibition [2] 35% | inhibition [3] -3% | outcome [5] | outcome [6] | outcome [7] | outcome [8]

O=C(/C=C/c1ccc(Cl)c(Cl)c1)NCCCCCN1CCC(NC(=O)Nc2cc(F)cc(F)c2)CC1
active: inhibition [2] 80% | growth inhibition [4] 101%
inactive: growth inhibition [1] 6% | inhibition [3] -3% | outcome [5] | outcome [6] | outcome [7] | outcome [8]

CN1c2ccccc2Sc2cc(CNCCSCCNCc3ccc4c(c3)Sc3ccccc3N4C)ccc21
active: inhibition [2] 58% | growth inhibition [4] 84%
inactive: growth inhibition [1] 44% | inhibition [3] 0% | outcome [5] | outcome [6] | outcome [7] | outcome [8]

CN1CCC(C(=O)Nc2cccc(-c3ccc(-c4nc5ccc(F)cc5[nH]4)cc3)c2)CC1
active: growth inhibition [1] 51% | growth inhibition [4] 100%
inactive: inhibition [2] 12% | inhibition [3] 3% | outcome [5] | outcome [6] | outcome [7] | outcome [8]

COCCN1CCC(CN(C)CC(C)(C)c2nc(-c3ccc(Cl)c(O)c3)c(-c3ccncc3)[nH]2)CC1
inactive: growth inhibition [1] 10% | inhibition [2] -8% | inhibition [3] -2% | outcome [5] | outcome [6] | outcome [7] | outcome [8]
active: growth inhibition [4] 94%

Cc1ccccc1NC(=O)C1CSCN1C(=O)OCc1ccccc1 (stereo unspecified)
active: growth inhibition [4] 91%
inactive: growth inhibition [1] -1% | inhibition [2] 8% | inhibition [3] -1% | outcome [5] | outcome [6] | outcome [7] | outcome [8]

Cc1ccccc1-c1cc(=O)c2cc(NC(=O)c3cccs3)ccc2o1
active: growth inhibition [1] 95% | growth inhibition [4] 96%
inactive: inhibition [2] 22% | inhibition [3] -4% | outcome [5] | outcome [6] | outcome [7] | outcome [8]

Cc1cc2nc(-c3cc(-c4cccc(NS(C)(=O)=O)c4)cnc3N)[nH]c2cc1C
active: growth inhibition [4] 102%
inactive: growth inhibition [1] 32% | inhibition [2] 43% | inhibition [3] -2% | outcome [5] | outcome [6] | outcome [7] | outcome [8]

COc1ccc2c(NN=Cc3ccc([N+](=O)[O-])cc3)ccnc2c1
active: growth inhibition [1] 98% | growth inhibition [4] 100%
inactive: inhibition [2] -1% | inhibition [3] -1% | outcome [5] | outcome [6] | outcome [7] | outcome [8]

COc1ccc(C(C(=O)NC2CCN(C[C@H](O)c3ccnc4ccc(OC)cc34)CC2)N2CCc3ccccc3C2)cc1 (stereo partly specified)
inactive: growth inhibition [1] 30% | inhibition [2] 19% | inhibition [3] -3% | outcome [5] | outcome [6] | outcome [7] | outcome [8]
active: growth inhibition [4] 96%

O=S(=O)(c1ccc(OCc2ccc(Cl)cc2)cc1)c1cc2c(cc1OCc1ccccc1)CCN(C1CCC1)CC2
active: growth inhibition [4] 89%
inactive: growth inhibition [1] 13% | inhibition [2] 17% | inhibition [3] 6% | outcome [5] | outcome [6] | outcome [7] | outcome [8]

Cc1ccccc1C1CCN(C2CCC(NC(=O)/C=C/c3cccc(C(F)(F)F)c3)CC2)CC1 (stereo unspecified)
inactive: inhibition [3] -4% | outcome [5] | outcome [6] | outcome [7] | outcome [8]
active: growth inhibition [1] 54% | inhibition [2] 96% | growth inhibition [4] 100%

CCOCc1cnc(C)nc1CNC(=O)c1c(C)[nH]c2ccc(C)cc12
active: growth inhibition [1] 65% | growth inhibition [4] 84%
inactive: inhibition [2] 8% | inhibition [3] 3% | outcome [5] | outcome [6] | outcome [7] | outcome [8]

O=C(Nc1cccc(CN2CCCN(Cc3ccc(O)cc3)CC2)c1)c1ccc(-c2ccccc2)cc1
inactive: inhibition [2] 33% | inhibition [3] -8% | outcome [5] | outcome [6] | outcome [7] | outcome [8]
active: growth inhibition [1] 93% | growth inhibition [4] 100%

c1cncc(-c2cccc(CNc3nccc(Nc4ccc(OCCN5CCOCC5)cc4)n3)c2)c1
inactive: growth inhibition [1] 27% | inhibition [2] 1% | inhibition [3] -2% | outcome [5] | outcome [6] | outcome [7] | outcome [8]
active: growth inhibition [4] 93%

COc1ccc(C2(CNCC(O)c3cccc([N+](=O)[O-])c3)CCCCC2)cc1OC (stereo unspecified)
inactive: inhibition [2] -2% | inhibition [3] 3% | outcome [5] | outcome [6] | outcome [7] | outcome [8]
active: growth inhibition [1] 85% | growth inhibition [4] 95%

O=C1c2ccccc2-n2c1nc1ccccc1c2=O
inactive: inhibition [2] 9% | inhibition [3] 4% | outcome [5] | outcome [6] | outcome [7] | outcome [8]
active: growth inhibition [1] 80% | growth inhibition [4] 93%

Cc1cc(-c2ccc3c(c2)CCN(CCC2CCC(NC(=O)/C=C/c4ccc(F)cc4)CC2)CC3)on1 (stereo unspecified)
active: growth inhibition [4] 98%
inactive: growth inhibition [1] 47% | inhibition [2] 29% | inhibition [3] -4% | outcome [5] | outcome [6] | outcome [7] | outcome [8]

CN(C)CCOc1ccc(-c2cc(-c3ccc(Cl)c(O)c3)c(-c3ccncc3)o2)cc1
active: growth inhibition [1] 99% | growth inhibition [4] 102%
inactive: inhibition [2] 39% | inhibition [3] 2% | outcome [5] | outcome [6] | outcome [7] | outcome [8]

COc1cccc(CNC[C@@H](O)[C@H](Cc2ccccc2)NC(=O)c2cc(OC(C)C)cc(N3CCCCS3(=O)=O)c2)c1
active: growth inhibition [4] 95%
inactive: growth inhibition [1] 49% | inhibition [2] 8% | inhibition [3] 5% | outcome [5] | outcome [6] | outcome [7] | outcome [8]

COc1cc(CNCCC(C)C)ccc1OCc1cccc(COc2ccc(CNCCC(C)C)cc2OC)c1
inactive: growth inhibition [1] 20% | inhibition [3] 6% | outcome [5] | outcome [6] | outcome [7] | outcome [8]
active: inhibition [2] 97% | growth inhibition [4] 99%

CCc1cn(CCOC)c2ccc(C(=O)N[C@@H](Cc3ccccc3)[C@H](O)CNC(C)(C)CCCC(C)C)cc12
active: growth inhibition [1] 98% | growth inhibition [4] 98%
inactive: inhibition [2] 35% | inhibition [3] 1% | outcome [5] | outcome [6] | outcome [7] | outcome [8]

CCc1sc(N2CCN(C)CC2)nc1C(=O)Nc1ccc(F)cc1C(F)(F)F
active: growth inhibition [1] 98% | growth inhibition [4] 101%
inactive: inhibition [2] -1% | inhibition [3] 5% | outcome [5] | outcome [6] | outcome [7] | outcome [8]

COc1ccc2nc(C)cc(NN=Cc3ccc([N+](=O)[O-])o3)c2c1
active: growth inhibition [1] 100% | growth inhibition [4] 100%
inactive: inhibition [2] 18% | inhibition [3] -5% | outcome [5] | outcome [6] | outcome [7] | outcome [8]

COc1cc(Nc2nccc(N3CCC(NC(=O)c4cc5ccccc5s4)C3)n2)cc(OC)c1OC (stereo unspecified)
active: growth inhibition [1] 50% | growth inhibition [4] 96%
inactive: inhibition [2] 2% | inhibition [3] 2% | outcome [5] | outcome [6] | outcome [7] | outcome [8]

Cc1ccccc1C1CCN(C2CCC(NC(=O)/C=C/c3cc(F)cc(F)c3)CC2)CC1 (stereo unspecified)
inactive: growth inhibition [1] 33% | inhibition [3] 3% | outcome [5] | outcome [6] | outcome [7] | outcome [8]
active: inhibition [2] 53% | growth inhibition [4] 99%

CSC1=NC2(CC(c3cccc(C)c3)c3cc(Cl)c(O)cc3O2)CC(C)(C)N1 (stereo unspecified)
inactive: inhibition [2] 0% | inhibition [3] 4% | outcome [5] | outcome [6] | outcome [7] | outcome [8]
active: growth inhibition [1] 73% | growth inhibition [4] 100%

Reference: PubChem BioAssay
